AmpC no deterg – qHTS Inhibitors of AmpC Beta-Lactamase (assay without detergent); P00811; AmpC nitrocefin hydrolysis, absorbance 480 nm, 0.0001% Triton; Potency, µM (series often up to 57.1 µM), without a hit: at the top dose activity change, negative = inhibition, usual class: inhibitors; 330,000 compounds, 0.52% hits; AID 485341, 2010;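 further: plate controls were no compound for no effect and no enzyme for full effect; nearly all actives have a fitted effect of over 20% in size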
Target sequence (P00811 whole entry, looked up): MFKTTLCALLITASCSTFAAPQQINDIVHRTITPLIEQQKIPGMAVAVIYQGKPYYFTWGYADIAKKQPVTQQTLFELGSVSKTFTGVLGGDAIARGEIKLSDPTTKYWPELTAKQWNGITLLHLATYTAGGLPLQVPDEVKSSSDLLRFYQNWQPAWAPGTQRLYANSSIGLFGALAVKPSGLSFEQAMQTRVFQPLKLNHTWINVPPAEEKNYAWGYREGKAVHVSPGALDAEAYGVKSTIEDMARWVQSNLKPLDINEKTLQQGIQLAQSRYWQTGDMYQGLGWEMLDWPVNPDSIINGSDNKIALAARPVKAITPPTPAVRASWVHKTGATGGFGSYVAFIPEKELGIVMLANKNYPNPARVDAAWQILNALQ
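20 mM phosphate pH 7.0 + 0.01% (detergent screen) or 0.0001% Triton X-100; 5.3 nM AmpC reagent; cpd preinc 15 min RT; nitrocefin (800 uM stock) to start; A480 q20 s × 4 min; Activity was normalised to no-enzyme and no-compound control wells.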
FMDV inh – High Throughput Screening for Foot and Mouth Disease Virus Antivirals; FMDV antiviral cell-based qHTS; Potency, µM (titrated, usually from 57.9 µM), without a hit: top-dose activity change, negative = inhibition, usual class: inhibitors; 410,000 compounds, 1.2% hits; AID 1159524, 2015; calls by dose curve; tested in HEK293T cells; further: read-out not given here; nearly all actives have a fitted effect of over 45% in size
Sm TGR block – qHTS Assay for the Inhibitors of Schistosoma Mansoni Peroxiredoxins | Schistosoma mansoni thioredoxin glutathione reductase (TGR), Q962Y6 | 360,000 compounds, 3% hits | Potency, µM (top dose mostly 114 µM), without a hit: at the top dose activity change, negative = inhibition, usual class: inhibitors | AID 485364, 2010 | purified TGR, DTNB reduction, TNB absorbance 405 nm; further: nearly all actives have a fitted effect of over 60% in size
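Kinetic colorimetric format: TGR-catalysed, NADPH-driven DTNB reduction monitored via TNB absorbance. Enzyme dispensed at 20 nM; compound exposure 15 min at room temperature before reaction start.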
AMA1-RON2 inh – qHTS for Inhibitors of AMA1-RON; Towards Development of Antimalarial Drug Lead: Primary Screen; Plasmodium falciparum AMA1 (3D7) - RON2 peptide interaction; AlphaScreen AMA1-biotinylated RON2 peptide binding; Potency, µM (doses to about 58.2 µM), for the others: top-dose activity change, negative = inhibition, hits mostly inhibitors; 360,000 compounds, 0.2% hits;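 further: 0% = vehicle wells and -100% = peptide control; nearly all actives have a fitted effect of over 45% in size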
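AMA1 (3D7) with his tag at 25 nM final met compounds first, then biotinylated RON2 peptide at 25 nM; detection used donor plus acceptor beads, 10 µg/mL apiece, read by AlphaScreen after 30 min at room temperature.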
AmpC detergent – qHTS Inhibitors of AmpC Beta-Lactamase (assay with detergent). P00811. AmpC hydrolysis of nitrocefin, absorbance 480 nm, 0.01% Triton. Potency, µM (doses to about 114 µM), for the others: at the top dose activity change, negative = inhibition, actives largely listed as inhibitors. 370,000 compounds, 0.041% hits. AID 485294, 2010;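 further: 0% = no-compound wells and -100% = no-enzyme wells; nearly all actives have a fitted effect of over 25% in size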
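AmpC (5.3 nM in the dispensed reagent) in 20 mM phosphate pH 7.0 with 0.01% (detergent screen) or 0.0001% Triton X-100 was preincubated with compounds for 15 min at room temperature. Nitrocefin was then added from an 800 uM solution, and hydrolysis was followed at 480 nm.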
* hit, by the source's call; ? = inconclusive; . = no result given; [ ] = dose if it differs, or a comment. Only some compounds are listed: those with a hit (about 4.1% of all), similar ones and a draw of the others. Unless noted, the call rests on the fitted dose curve; in most records, active means well fitted curve in the direction sought with a large enough effect; inconclusive means small, poorly fitted or top-dose-only effect, or another doubt; inactive means no such curve, though single readings can be large; an effect the other way counts as inactive or inconclusive. Unless noted, on the % scale 0 is the no-effect control and ±100 the full control effect; potency means the concentration at half of the fitted maximal effect.

SMILES	AmpC no deterg	FMDV inh	Sm TGR block	AMA1-RON2 inh	AmpC detergent
O=C(NCCc1nnc2n1CCN(Cc1cc3ccccc3o1)CC2)c1ccoc1	.	-28.1%	.	.	.
COc1ccc(N2C(=O)C(Cl)=C(Nc3c(C)n(C)n(-c4ccccc4)c3=O)C2=O)cc1	?	.	0.891µM*	-20.8%	-0.4%
CC(C)CNC(=O)C1(C)CCCN1C(=O)CCc1cccs1 (stereo not drawn)	.	-14.5%	.	-9.4%	.
COc1cc2cncc(Cc3ccccc3)c2cc1O	.	45.8%	.	13.6%	.
Cc1nc(NCc2ccco2)c(C#N)c2c1COC(C)(C)C2	-17.3%	-15.0%	-32.4%	-9.6%	-5.6%
COc1ccc(-c2nc(C)c(CCNC(=O)c3cccc(C)c3)s2)cc1OC	.	31.6%	-2.0%	.	-7.1%
O=C(Cn1cnc2c(oc3ccccc32)c1=O)Nc1ccccc1C(F)(F)F	.	10.8%	-19.3%	.	17.9%
CCC1=NNc2cccc3c(OC)ccc1c23	-12.6%	.	10µM*	.	-3.2%
O=C(/C=C/c1ccc(O)c(O)c1)c1ccccc1O	-32.6%	20.8%	?	-15.9%	-2.6%
O=C(O)CCc1ccc(-c2ccccc2)n1CC(=O)Nc1ccccc1C(F)(F)F	.	-18.4%	39.8µM*	.	11.6%
CCC(C)NC(=O)CSc1c2c(nc3ccccc13)CCCC2 (stereo not drawn)	-23.5%	25.1µM*	-10.1%	3.9%	-1.3%
CCN(C(=O)Nc1cn(CC(C)C)c(=O)c2ccccc12)c1cc(C)ccc1C	.	-6.5%	1.4%	.	-3.8%
C=C(CC)C(=O)c1ccc(OCC(=O)O)c(Cl)c1Cl	-19.1%	?	35.5µM*	-3.9%	-4.2%
CCCc1nc2c(=O)n(C)c(=O)nc-2n(C)n1	3.5%	2.51µM*	?	3.7%	5.1%
CC(O)(COc1ccccc1)c1ccc2c(c1)CN(C/C=C/c1ccco1)CCO2 (stereo not drawn)	.	-5.2%	.	.	.
CC(C)C1Oc2ccccc2N(CC(=O)N(C)C2CCCCC2)C1=O (stereo not drawn)	27.4%	0.6%	-1.0%	0.0%	1.2%
CCOc1ccccc1NS(=O)(=O)c1cc2[nH]c(=O)c(=O)[nH]c2cc1C	.	8.0%	-1.7%	.	5.2%
CCOc1ccc(NC(=O)c2nc(S(=O)(=O)Cc3ccccc3F)ncc2Cl)cc1	.	25.1µM*	7.08µM*	.	11.2%
Nc1ccc(C(=O)N(CCO)CCO)cc1	-5.1%	-4.1%	.	7.1%	-12.2%
COc1ccc(C(C)=O)cc1COC(=O)Cc1n[nH]c(=O)c2ccccc12	-29.6%	-2.7%	17.8µM*	0.2%	-17.8%
COc1ccc(CNc2nc(C)c([N+](=O)[O-])c(C)c2C#N)cc1	?	-26.0%	45.4%	-22.2%	1.0%
Cc1ccc(/C=C/C(=O)Nc2cccc3ncccc23)o1	-25.9%	.	8.91µM*	-2.1%	-5.0%
COc1cccc(-c2nc(CS(=O)CC(=O)NC3CCCC3)c(C)o2)c1 (stereo not drawn)	-20.8%	-10.1%	?	9.4%	?
CN(C)c1ccc(NC(=O)Nc2cccc(Cl)c2)cc1	5.01µM*	14.4%	-31.0%	?	?
Cc1ccc(NC(=O)CSc2nc(-c3cccs3)cc(C(F)(F)F)n2)cc1C	.	-23.5%	16.3%	.	10.2%
CCOC(=O)CNC(c1ccccc1)c1cc(Br)ccc1NC(=O)OCC (stereo not drawn)	19.2%	0.0%	0.2%	0.0%	-14.9%
C=CC#CC1(O)CC(C)[N+](C)(C)CC1C (stereo not drawn)	-1.1%	-7.2%	12.6µM*	13.6%	4.0%
Cc1ccc(/C=C/C(=O)Nc2ccccc2C(N)=O)o1	.	44.3%	22.4µM*	.	10.1%
CCc1ccc(NC(=O)C2CCN(S(=O)(=O)c3ccc4c(c3)CC(C)N4C(C)=O)CC2)cc1 (stereo not drawn)	77.6%	15.8µM*	6.0%	-8.6%	6.2%

Compound activity as filed in PubChem.
